# Data taken from PubChem BioAssay (NCI).
# Compounds without any hit were thinned out: in the full panel of roughly 83,000, 20% have a hit.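 Interpretation: 100, growth as untreated; towards 0, rising growth inhibition; 0, no net growth; 0 to -100, cell death. Compounds scoring below 10 were considered active.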 Values without a mark were called inactive. Active and inactive are the calls of the source.
# System: SF-268 CNS
# Test: NCI-60 one-dose screen, 48 h (100 = growth as untreated, 0 = no growth, -100 = all killed)
# Settings: 10 µM unless noted
row,SMILES,growth
1,Cc1cc(N(CCCNc2ccnc3cc(Cl)ccc23)Cc2ccccn2)nc(N2CCOCC2)n1,83.3%
2,C=C(CNCCc1ccc(O)cc1)[C@@H]1CC[C@]2(COC3CCCCO3)CC[C@]3(C)[C@H](CC[C@@H]4[C@@]5(C)CCC(N)C(C)(C)[C@@H]5CC[C@]43C)[C@@H]12 (stereo partly specified),-71.6% (active)
3,Clc1ccc2c(NCCCN3CCN(c4nc(-n5ccnc5)nc5ccccc45)CC3)ccnc2c1,80%
4,Cn1c(NCCc2ccc(O)c(O)c2)nc2c1c(=O)n(Cc1ccc(Cl)cc1)c(=O)n2C,72.4%
5,CCN(CC)N=Nc1nn(C(=O)Nc2ccc(Cc3ccccc3)cc2)c2ccc(Cl)cc12,76%
6,COC(=O)c1ccc2oc(NC(=O)c3ccc(N4CCOCC4)c([N+](=O)[O-])c3)nc2c1,97.4%
